Measurements published in PubChem BioAssay AID1851 (National Center for Advancing Translational Sciences (NCATS), 2009).
The whole screen tested about 16,000 compounds, of which about 4,000 (25%) were called active. Roughly 26% stayed inconclusive and do not appear here. Not all results are given here. A number with no mark means an inactive call. The call rests on the fitted dose curve; in most records, active means well fitted curve in the direction sought with a large enough effect; inconclusive means small, poorly fitted or top-dose-only effect, or effect the other way; inactive means no such curve, though single readings can be large or run the other way.

target: Cytochrome P450 2C9 (Homo sapiens) (UniProt P11712); assay: Cytochrome panel assay with activity outcomes; conditions: recombinant CYP, pro-luciferin dealkylation, luminescence, p450-cyp2c9; series mostly up to 57.1 µM; activity, negative = inhibition: at the top concentration
On the % scale 0 is the no-effect control and ±100 the full control effect.

Cytochrome P450 2C9 (Homo sapiens), sequence (P11712 whole entry, looked up): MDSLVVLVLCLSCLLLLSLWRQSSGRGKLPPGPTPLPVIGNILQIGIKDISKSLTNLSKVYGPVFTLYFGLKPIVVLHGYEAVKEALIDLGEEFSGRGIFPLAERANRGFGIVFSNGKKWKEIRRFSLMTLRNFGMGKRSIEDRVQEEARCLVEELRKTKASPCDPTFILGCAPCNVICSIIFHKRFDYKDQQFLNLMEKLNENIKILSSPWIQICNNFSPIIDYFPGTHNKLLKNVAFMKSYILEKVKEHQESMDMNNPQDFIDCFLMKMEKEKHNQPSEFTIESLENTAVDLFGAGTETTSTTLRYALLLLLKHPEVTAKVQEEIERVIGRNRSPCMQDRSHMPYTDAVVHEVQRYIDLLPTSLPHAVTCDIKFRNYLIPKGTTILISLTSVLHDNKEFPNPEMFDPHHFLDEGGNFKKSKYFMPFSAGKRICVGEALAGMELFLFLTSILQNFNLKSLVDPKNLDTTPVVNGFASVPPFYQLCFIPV

Row | SMILES | activity, negative = inhibition | AC50
1 | NC(N)=N/N=C\c1ccc(O)c(C(=O)O)c1 | 2.83% [at 11.4 µM] | –
2 | CCC(=O)NC(=S)N1CCN(c2ccc([N+](=O)[O-])cc2Cl)CC1 | -29.7% | –
3 | O=[n+]1c2c(n([O-])c3cc(F)c(F)cc31)CCCC2 | -17.5% | –
4 | CN1CC(c2ccccn2)C2(SC(=S)N(Cc3ccccc3)C2=O)C12C(=O)Nc1ccccc12 (stereo unspecified) | – | 4.47 µM (active)
5 | O=C(O)CCC(O)=C1S(=O)(=O)OCCOS1(=O)=O | 8.09% [at 11.4 µM] | –
6 | C=Cc1c(C)c2cc3nc(cc4[nH]c(cc5nc(cc1[nH]2)C(C)=C5CCC(=O)O)c(CCC(=O)OC)c4C)[C@@]1(C)C3=CC=C(C(=O)OC)[C@H]1C(=O)OC (tested in a mixture with another compound) | – | 1.26 µM (active)
7 | CC(=O)NC1=NC(=O)C(C)S1 (stereo unspecified) | -14.5% | –
8 | O=C(COc1ccc(Cl)cc1)NCCC1=CCCCC1 | – | 3.98 µM (active)
9 | O=C(NC(=S)Nc1nc(-c2ccc(Br)cc2)cs1)c1cccnc1 | -6.99% | –
10 | Cc1sc(NC(=O)C(C)C)c(C(=O)Nc2ccccc2)c1C | – | 12.6 µM (active)
11 | COCCn1c(=S)[nH]c2cc(C(=O)NC(C)C)ccc2c1=O | -4.45% | –
12 | CCOC(=O)N1CCN(C(=O)CCn2nc(-c3ccccc3)ccc2=O)CC1 | -13.9% | –
13 | Cc1cc(Cl)ccc1OCC(=O)NCc1ccncc1 | – | 0.794 µM (active)
14 | FC(F)(F)c1nc(N2CCCC2)ncc1-c1nnnn1-c1ccccc1 | – | 6.31 µM (active)
15 | Cn1c2c(c(=O)n(C)c1=O)C(C(F)(F)F)(C(F)(F)F)N=C(c1ccc(Cl)cc1)N2 | – | 2 µM (active)
16 | CC(=O)COc1ccc2c(C)c(C)c(=O)oc2c1 | – | 22.4 µM (active)
17 | CN(Cc1ccco1)c1ncnc2ccc(-c3ccccc3C#N)cc12 | -18.9% [at 2.29 µM] | –
18 | CCC(C)c1ccc(Nc2ncccc2C#N)cc1 (stereo unspecified) | – | 17.8 µM (active)
19 | COc1cccc(-c2cc(C(F)(F)F)nc(N3CCOCC3)n2)c1 | – | 15.8 µM (active)
20 | Cc1ccc(C(C(=O)NC2CCCCC2)N(CC2CCCO2)C(=O)CNC(=O)c2cccs2)cc1 (stereo unspecified) | -15.9% | –
21 | O=C(c1cnccn1)N1CCC2(CCN(Cc3nccs3)CC2)CC1 | – | inactive

Row | SMILES | activity, negative = inhibition | AC50
22 | N#Cc1cccc(NC(=O)N2CC3(CCN(C(=O)c4cc(C(F)(F)F)cc(C(F)(F)F)c4)CC3)C2)c1 | – | 12.6 µM (active)
23 | N[C@H](C(=O)O)[C@@H]1[C@@H](C(=O)O)C1(F)F | -13.7% | –
24 | OC[C@@H]1O[C@@H](n2cnc3c(NC4CCCC4)ncnc32)[C@@H](O)[C@H]1O | 12.1% | –
25 | CCOC(=O)C1CCN(C(=O)C2CCN(S(=O)(=O)N3CCCC3)CC2)CC1 | -26.3% | –
26 | O=C(NC(=S)N(CCCCO)C1CCCCC1)c1sc2ccccc2c1Cl | – | 7.94 µM (active)
27 | COc1ccc(O)c(/C=N/NC(=O)CSc2nnc(C)n2-c2ccccc2)c1 | 16.8% | –
28 | Cc1cc2c(nc1C)CCCN2CC(O)CN1CCCc2nc(C)c(C)cc21 | -10.8% [at 11.4 µM] | –
29 | COc1ccc(N2C(=O)c3ccccc3NC2c2ccc(OC)c(CSc3ccccn3)c2)cc1 (stereo unspecified) | – | 1.12 µM (active)
30 | COc1ccccc1-c1cc(Nc2ccn[nH]2)ncn1 | -3.07% [at 2.29 µM] | –
31 | COCCNc1ncnc2ccc(-c3ccccc3C(F)(F)F)cc12 | 11% [at 2.29 µM] | –
32 | COc1ccccc1-c1ccc2ncnc(NCc3cccnc3)c2c1 | -19.3% [at 2.29 µM] | –
33 | CC1CCCN(CCCNC(=O)C2CC(=O)N(c3ccc(F)c(Cl)c3)C2)C1 (stereo unspecified) | 17.6% | –
34 | CCCNC(=O)OC[C@@H]1O[C@H](CCO/N=C(\C)CCN2CCc3nc(CC)c(CC)cc3C2)C=C[C@@H]1Oc1ccc(OC)cc1 | -21.2% [at 11.4 µM] | –
35 | O=C1/C(=C\c2ccccn2)SC(=S)N1Nc1ncc(C(F)(F)F)cc1Cl | – | 5.01 µM (active)
36 | CO[C@]1(NC(=O)Cc2cccs2)C(=O)N2C(C(=O)O)=C(COC(N)=O)CS[C@H]21 | 1.75% [at 25.6 µM] | –
37 | COCC(=O)N1CCC2(CCN(Cc3ccncc3)CC2)CC1 | – | 0.398 µM (active)
38 | Clc1ccccc1-c1nc(-c2ccccc2)n[nH]1 | – | 28.2 µM (active)
39 | CC1(C)O[C@H]2[C@@H](O1)[C@@H](On1nnc3ccc(Cl)cc31)O[C@@H]2[C@@H]1COC(C)(C)O1 | -3.36% [at 11.4 µM] | –
40 | CCOc1ccc(/C(O)=C2/C(=O)C(=O)N(CCCn3ccnc3)C2c2cccs2)cc1Cl (stereo unspecified) | – | 5.01 µM (active)
41 | O=c1cnc2cnc(N3CCOCC3)nc2n1CCc1ccccc1 | – | 10 µM (active)
42 | Cc1cc(C(C)(C)CC(C)(C)C)ccc1OCCOCC[N+](C)(C)Cc1ccccc1 | -13.2% [at 25.6 µM] | –

Row | SMILES | activity, negative = inhibition | AC50
43 | CC1CN(C2CCN(C(=O)c3cccc(Cl)c3)CC2)CC(C)O1 (stereo unspecified) | -23.4% | –
44 | Cc1ccc(S(=O)(=O)N(Cc2ccccc2)c2ccccc2C(=O)NCc2ccco2)cc1 | – | 0.0398 µM (active)
45 | O=C(c1csnn1)N1CCC2(CCCN(c3ccccc3)C2)CC1 | – | 7.94 µM (active)
46 | CNC(=O)[C@H]1O[C@H](n2cnc3c(NCc4cccc(I)c4)ncnc32)[C@@H](O)[C@@H]1O | 26.3% | –
47 | NCCCCC(=O)O | -13.6% | –
48 | COc1cccc(Nc2ncc3nc(-c4cccs4)c(=O)n(CCC#N)c3n2)c1 | -7.12% | –
49 | CC(=O)Nc1ccc(NC(=O)c2ccccc2CC[N+](=O)[O-])cc1 | -19.2% | –
50 | CCC[C@@H]1O[C@@H]2C[C@@H]3[C@H]4CCC5=CC(=O)C=C[C@@]5(C)[C@H]4[C@H](O)C[C@@]3(C)[C@@]2(C(=O)CO)O1 | -19% [at 25.6 µM] | –
51 | O=C(c1cc(C(F)(F)F)cc(C(F)(F)F)c1)N1CCC2(CCCN(c3ncccn3)C2)CC1 | -8.06% | –
52 | COC(=O)C1=C(NC(=O)c2cccc(OC)c2)CCS1 | – | 11.2 µM (active)
53 | CO[C@@H]1COC(=O)CC=C[C@@H](C)[C@@H]2C=C[C@H](O)[C@@H](COC(=O)[C@H](C)NC(=O)CC=C[C@H]1C)O2 | -4.45% [at 11.4 µM] | –
54 | Cc1ccccc1C1C(C#N)=C2N=C(N)c3c(sc4c3CCCCC4)N2C2=C1C(=O)CC(C)(C)C2 (stereo unspecified) | – | 3.55 µM (active)
55 | O=C(O)c1ccc(NCc2nc3cc4ccccc4cc3[nH]2)cc1 | 8.12% [at 11.4 µM] | –
56 | O=C(O)[C@@H](O)[C@@H](O)[C@@H](O[C@H]1O[C@@H](CO)[C@@H](O)[C@@H](O)[C@@H]1O)[C@@H](O)CO | -14.4% [at 25.6 µM] | –
57 | COc1cc(C)cc(OC)c1/C=C\C(=O)O | -15.8% [at 11.4 µM] | –
58 | Cn1c(=O)c(-c2cccs2)nc2cnc(OCc3ccccc3)nc21 | -29.1% | –
59 | O=C(c1ccccc1)c1ccc(OCC(O)CN2CCN(Cc3ccccc3)CC2)cc1 (stereo unspecified) | – | 12.6 µM (active)
60 | CN(C)C(=O)Oc1cccc([N+](C)(C)C)c1 | -8.11% | –
61 | Cc1ccccc1C(=O)Nc1ccc(C(=O)NNC(=O)CCCOc2ccc(Cl)cc2Cl)cc1 | -26.9% | –
62 | CC(=O)NC1(c2cccc(F)c2)CCN(CC(=O)NC2CCCCC2)CC1 | -16.3% | –
63 | O=C(O)c1cccc(N2CCCC2=O)c1 | – | 12.6 µM (active)

Row | SMILES | activity, negative = inhibition | AC50
64 | O=C(O)c1cc2c(cc1S(=O)(=O)O)[C@H]1[C@@H]([C@H]3[C@H]2[C@@]2(Cl)C(Cl)=C(Cl)[C@]3(Cl)C2(Cl)Cl)[C@]2(Cl)C(Cl)=C(Cl)[C@@]1(Cl)C2(Cl)Cl | -16.9% [at 11.4 µM] | –
65 | COc1ccccc1CNCC(O)(c1ccc(Cl)cc1)c1ccc(Cl)cc1 | – | 15.8 µM (active)
66 | CCOC(=O)c1cnc2c(cnn2CC)c1NN=C(C)C | -17.8% | –
67 | COc1ccc([N+](=O)[O-])cc1COc1ccc2c(-c3ccccc3)cc(=O)oc2c1 | – | 7.08 µM (active)
68 | O=C(O)CC12C[C@H]3C[C@@H](CC(O)(C3)C1)C2 | -4.71% [at 11.4 µM] | –
69 | C[C@@H](c1ccccc1)N1C(=O)[C@H]2[C@@H]3[C@H](O)C=CC(=O)[C@H]3CC[C@H]2C1=O | 3.06% [at 11.4 µM] | –
70 | Cc1ccc(C(=O)NC(=S)NCC2CCCO2)cc1 (stereo unspecified) | – | 7.94 µM (active)
71 | Cc1cc(=O)[nH]c2ccccc12 | 25.9% | –
72 | CCC(=O)Nc1ccc(NC(=O)CSc2nnnn2-c2cccnc2)cc1C | -19.7% | –
73 | Cc1cnc(CNc2ncncc2-c2ccccc2Cl)cn1 | 28.2% [at 2.29 µM] | –
74 | O=c1c(-c2cc(F)cc(F)c2)nc2cnc(N3CCOCC3)nc2n1-c1ccccc1 | -13.9% | –
75 | COc1cc(/C=C(\C#N)C(N)=O)cc(CSc2nc3ccccc3s2)c1O | -7.23% | –
76 | Nc1nccc(Nc2ccc(S(N)(=O)=O)cc2)n1 | -3.1% [at 11.4 µM] | –
77 | C[C@@]12CCC(=O)C=C1CC[C@@H]1[C@@H]2[C@H](O)C[C@]2(C)[C@@H]1CC[C@]2(O)C(=O)COC(=O)CCC(=O)O | -12.8% | –
78 | C[C@@H]1O[C@H]2C3=C(C(=O)[C@H]4O[C@@H]4[C@H]3O)[C@@H]1[C@@H]1[C@@H](C)OC=C3[C@H](O)[C@H]4O[C@@H]4/C(=N\OCc4ccccc4)[C@]312 | -27.9% [at 11.4 µM] | –
79 | COC(=O)C1=C(C)OC(N)=C(C#N)C1C1CCCCC1 (stereo unspecified) | – | 10 µM (active)
80 | N#Cc1sc2nc(-c3cccs3)cc(-c3ccc(Cl)cc3)c2c1N | – | 4.47 µM (active)
81 | O=C(Nc1cccc(F)c1)N1CCC2(CC1)CCN(C(=O)c1ccco1)CC2 | – | inactive
